Test results: PubChem BioAssay (NCI)
The panel holds about 83,000 compounds, 20% with a hit somewhere; the sample as a whole holds those more often.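 A percent growth of 40 corresponds to 60% growth inhibition; 0 means no net growth; -100 means all cells died. Active threshold: below 10.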 Unmarked numbers belong to inactive results. Active and inactive are the calls of the source.

system: SK-MEL-2 melanoma; assay: NCI-60 one-dose screen, 48 h (100 = growth as untreated, 0 = no growth, -100 = all killed); details: 10 µM unless noted
Procedure: Growth inhibition of the SK-MEL-2 human tumor cell line is measured as a screen for anti-cancer activity. Cells are grown in 96 well plates and exposed to the test compound for 48 hours. Compounds are tested at a single concentration, which is 10^-5 M for most compounds. The reported endpoint is percent growth (GI% or GIPRCNT), where numbers from 0 - 100% represent growth inhibition, and numbers from -100% - 0 represent cell death. For example, a value of 40 represents 60% growth inhibition. A value of 0 means no net growth occurred over the course of the experiment. A value of -40 indicates 40% of cells at the beginning of the experiment died by the end of the experiment. A value of -100 means all cells are dead at the end of the experiment.
NCI-60 Human Tumor Cell Lines Screen was performed using the standard one-dose NCI protocol, which is described in more detail at https://dtp.cancer.gov/discovery_development/nci-60/default.htm.
Compounds with GIPRCNT values below 10 were considered active. Activity score was based on GIPRCNT using the following formula: […]
Score is 0 for GIPRCNT values of 100 or above, 50 for GIPRCNT values of 0, and 100 for GIPRCNT values of -100.

Row | SMILES | growth
1 | O=[N+]([O-])c1ccc(S(=O)(=O)N2CCN(c3ccnc4cc(Cl)ccc34)CC2)c([N+](=O)[O-])c1 | 101%
2 | CCC1=C[C@@H]2CN(C1)Cc1c([nH]c3ccccc13)[C@@](C(=O)OC)(c1cc3c(cc1OC)N(C=O)[C@H]1[C@@](O)(C(=O)OC)[C@H](OC(C)=O)[C@]4(CC)[C@@H]5C[C@@H]5CN5CC[C@]31[C@@H]54)C2 | 18%
3 | O=S(=O)(NCCCNc1nccc(-c2c(-c3ccccc3)nc3sccn23)n1)c1ccc(F)cc1 | 53.8%
4 | COc1ccc(-c2nc(-c3nc4ccc(F)cc4[nH]3)cc3c2[nH]c2ccccc23)cc1 | 29.4%
5 | CC[C@H](C)[C@@H]1NC(=O)[C@H]([C@@H](C)O)NC(=O)C(Cc2ccccc2)NC(=O)[C@@H]2CCCN2C(=O)C(C(C)C)NC(=O)C(Cc2ccccc2)NC(=O)CNC(=O)[C@@H]2CCCN2C1=O (stereo not given in full) | 88.9%
6 | c1ccc2c(c1)Oc1ccccc1C2C1c2ccccc2Oc2ccccc21 | 92.6%
7 | O=C(CN1CCN(c2cc3c(cc2F)c(=O)c(C(=O)O)cn3C2CC2)CC1)Nc1ccc(C(=O)/C=C/c2ccccc2)cc1 | 53.7%
8 | O=P([O-])(O)OP(=O)([O-])O.[NH-][C@H]1CCCC[C@@H]1[NH-].[OH-].[OH-].[Pt+4] | 117%
9 | CC1Cc2c(N(C)C)ncnc2N(C)c2ccc(Cl)cc21 (stereo not given) | 27.3%
10 | COc1ccc(NC(=O)/N=c2\oc3c(OC)cccc3cc2-c2cc3ccccc3[nH]2)cc1 | 75.9%
11 | COc1cc(C2C=C(C)N=C3SC=C(C)N32)cc(OC)c1OC (stereo not given) | -39.5% (active)
12 | CCCCC(N)(C(=O)O)C1CCCC1 (stereo not given) | 117%
13 | Cc1ccc2nc(SCn3nnc4ccccc4c3=O)[nH]c2c1 | 69.5%
14 | Cc1cc(Nc2nc(C(=O)Nc3ccccc3)nc3ccccc23)n[nH]1 | 45.3%
15 | CCN1C(=S)N(CC)C2Nn3c(s/c(=C4\C(=O)N(C)c5ccccc54)c3=O)=NC21 (stereo not given) | 70.4%
16 | CN1C(=O)[C@H]2c3c1cccc3[C@@]13NC(=O)O[C@H]1[C@H](CCC3(C)C)C2(C)C | 92.8%
17 | O=C(O)c1ccc(-n2c(=O)c3ccccc3c3ccccc3c2=O)cc1 | 93%
18 | COc1cc(NCCCN=C(N)NC(N)=NC(C)C)c2ncccc2c1 | 16.2%
19 | O=C1Nc2cc(Cl)ccc2Oc2cc(Oc3ccccc3)ccc21 | 48%
20 | COC1=CC(c2ccc[nH]2)=N/C1=C\c1[nH]c(C)c(C(=O)CCCCC(=O)Oc2ccc3c(c2)CCC2C3CC[C@]3(C)[C@@H](O)CC[C@@H]23)c1C (stereo not given in full) | 70.5%

Row | SMILES | growth
21 | Clc1ccc([I+]c2ccc(Cl)cc2Cl)c(Cl)c1 | 77.4%
22 | CSc1ccccc1C#C/C=C\C#Cc1ccccc1N1CCCC1=O | 35.4%
23 | CC(=O)OC[Si](C)(C)c1ccccc1 | 126%
24 | C=C1C(=O)O[C@H]2[C@H]1CC/C(Cn1cc(-c3ccsc3)nn1)=C\CC[C@@]1(C)O[C@@H]21 | -21.5% (active)
25 | O=C(O)c1cn(C2CC2)c2cc(N3CCN(S(=O)(=O)c4ccc(Cl)c(Cl)c4)CC3)c(F)cc2c1=O | -9.56% (active)
26 | COc1ccc(/C=c2\sc3n(c2=O)C2C(NN=3)N(C)C(=O)N2C)cc1 (stereo not given) | 39.6%
27 | COc1ccc(/C=C2\C(=O)N(C(=O)c3csc(NC(C)=O)n3)N=C2C)cc1 | 94.8%
28 | Nc1c(C(=O)Nc2ccccc2)sc2nc3c(cc12)CCC3 | 86%
29 | COc1ccc(C(=O)/C=C/c2cccc([N+](=O)[O-])c2)c(OC)c1 | 72.4%
30 | CC1=CNNc2c3ncnc-3ncn21 | 111%
31 | COc1cc(Cn2c(SCC(=O)Nc3ccc(Cl)cc3)nc3ccccc3c2=O)cc(OC)c1OC | 81%
32 | CCCCCCCCCCn1cc[n+](C)c1 | 13.1%
33 | COC1=CC(c2ccc[nH]2)=N/C1=C\c1[nH]c(C)c(C(=O)CCCCC(=O)Nc2ccccc2)c1C | 90.7%
34 | CCCCCCc1nc2c(c(C)nn2-c2ccccc2)c2c1CCCCC2 | 116%
35 | C=CCn1c(C)nc2ccc(Nc3nc(Nc4ccc(F)cc4)nc4ccccc34)cc21 | 58.1%
36 | COc1cc(-c2nc(-c3nc4ccccc4[nH]3)cc3c2[nH]c2ccccc23)cc(OC)c1OC | 23.9%
37 | O=C1CCCCN1CCCCC#Cc1ccccc1C#Cc1ccc([N+](=O)[O-])cc1 | 5.87% (active)
38 | CC(C)C(C(=O)CCN(C)C)c1ccc(Cl)cc1 (stereo not given) | 98.4%
39 | COc1ccc(-n2c(C)cc(-c3ccccc3)c2C)cc1 | 40%
40 | C=CCc1cc(Cl)cc2c(OC(C)=O)c(C(C)=O)c(-c3ccccc3)nc12 | 112%
